The text below walks through data of PubChem BioAssay (NCI).

Among the test systems are HCT-15 colon; HT29 colon; SNB-75 CNS; SNB-19 CNS; U251 CNS; PC-3 prostate; SK-MEL-5 melanoma; LOX IMVI melanoma; SK-MEL-28 melanoma; UACC-62 melanoma.
Test in all cases: NCI-60 one-dose screen, 48 h (100 = growth as untreated, 0 = no growth, -100 = all killed)
What all share (conditions): 10 µM unless noted

Structures are written as SMILES. The panel holds about 83,000 compounds, 20% with a hit somewhere; the sample as a whole holds those more often.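 In brief: 96-well plates, 48 h treatment, single concentration, percent growth endpoint.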 A number with no mark means an inactive call. Activity calls are given as the source filed them. The calls were made as follows: active = growth percent below 10; inactive = the rest.

In the case of `Cc1ccc2[nH]c3nc4cccnc4c(C)c3c2c1`, the growth in the experiment with HCT-15 colon was 88.1%; in the experiment on HT29 colon, 92.6%; with SNB-75 CNS, 77.6%; in the experiment on SNB-19 CNS, 79%; in the experiment on U251 CNS it was 75.7%; in the experiment with PC-3 prostate it was 92.7%. In addition, the growth in the experiment with SK-MEL-5 melanoma is 95.2%; with LOX IMVI melanoma, 89.7%; in the experiment with SK-MEL-28 melanoma, 119%.
Turning to `CCOC(=O)C1=C(N)Oc2cc(OC)ccc2C1c1ccc(F)c(F)c1` (stereo unspecified), the growth was 22.3% in the experiment with HCT-15 colon; 2.96% (active) in the experiment with HT29 colon; 5.44% (active) in the experiment with SNB-75 CNS; 28.1% with SNB-19 CNS; 28.2% with U251 CNS; 26.8% in the experiment on PC-3 prostate. Moreover, the results for the growth in the experiment on SK-MEL-5 melanoma, in the experiment with LOX IMVI melanoma and in the experiment with SK-MEL-28 melanoma were 12.8%, 43.8% and 63.2%, respectively.
Take `CC(=O)N1N=C(CCC(=O)c2nc3ccc([N+](=O)[O-])cc3[nH]2)OC1c1ccc(O)cc1` (stereo unspecified): the growth is 97.1% in the experiment on HCT-15 colon; 76.5% with HT29 colon; 97.9% in the experiment with SNB-75 CNS; 107% in the experiment on SNB-19 CNS; 109% in the experiment with U251 CNS; 101% with PC-3 prostate. The results for the growth in the experiment with SK-MEL-5 melanoma, in the experiment with LOX IMVI melanoma and in the experiment on SK-MEL-28 melanoma were 112%, 94.8% and 115%, respectively.
On to `CCN(CC)CC(=O)Nc1c(C)cccc1C`, for which the growth in the experiment with HCT-15 colon was 98.1%; in the experiment with HT29 colon, 111%; with SNB-75 CNS, 95.5%; in the experiment on SNB-19 CNS it was 106%; in the experiment with U251 CNS it was 106%; in the experiment with PC-3 prostate it was 100%. The figures for the growth in the experiment with SK-MEL-5 melanoma, in the experiment with LOX IMVI melanoma and in the experiment with SK-MEL-28 melanoma were 93.2%, 100% and 110%, respectively.
As for `O=C(Nc1ccc(-n2ccc3c(NC(=O)c4ccccc4)ncnc32)cc1)Nc1ccc(Cl)c(C(F)(F)F)c1`, the growth was -53.2% (active) in the experiment with HCT-15 colon; -85.8% (active) with HT29 colon; 53.5% in the experiment with SNB-75 CNS; 9.33% (active) in the experiment on SNB-19 CNS; -79.6% (active) in the experiment with U251 CNS; -38.8% (active) in the experiment with PC-3 prostate. Moreover, the growth was 8.12% (active) with SK-MEL-5 melanoma, 2.99% (active) in the experiment on LOX IMVI melanoma and 34.6% in the experiment with SK-MEL-28 melanoma.
`Nc1n[nH]c2cccc(C#Cc3cccc(NC(=O)c4cccc(C(F)(F)F)c4)c3)c12`: the growth in the experiment with HCT-15 colon is 30.2%; in the experiment on HT29 colon, 13.3%; with SNB-75 CNS it was 30.5%; with SNB-19 CNS, 80.1%; with U251 CNS it was 49.4%; in the experiment on PC-3 prostate, 39.9%. The growth is 43.9% in the experiment with SK-MEL-5 melanoma, 26.1% in the experiment on UACC-62 melanoma, 2.44% (active) in the experiment on LOX IMVI melanoma and 23.9% in the experiment on SK-MEL-28 melanoma.
For `S=c1n(CNc2ccc(Cl)nn2)nc(-c2cc(Cl)cc(Cl)c2Cl)n1/N=C/c1ccc(Cl)cc1`, the growth in the experiment with HCT-15 colon is 117%; in the experiment with HT29 colon, 118%; in the experiment on SNB-75 CNS, 98.5%; in the experiment on SNB-19 CNS it was 102%; in the experiment on U251 CNS, 86.9%; in the experiment on PC-3 prostate it was 82.6%. Besides, the growth is 90.9% with SK-MEL-5 melanoma, 94.5% in the experiment on LOX IMVI melanoma and 105% with SK-MEL-28 melanoma.
Take `CCCCCCCCN(CCCCCCCC)CC(O)c1cc(-c2ccccc2)nc2ccc(OC)cc12` (stereo unspecified): the growth in the experiment on HCT-15 colon is 10.7%; with HT29 colon, 80.1%; in the experiment with SNB-75 CNS, 96.4%; with SNB-19 CNS, 63.2%; in the experiment on U251 CNS, 15.7%; in the experiment on PC-3 prostate, 32.3%. For the same compound, the growth in the experiment on LOX IMVI melanoma is 21%; in the experiment on SK-MEL-28 melanoma, 100%.
Take `O=C(Nc1ccc(-n2cc(-c3ccncc3)c(-c3ccc(O)c(Cl)c3)n2)cc1)c1cc(C(F)(F)F)cc(C(F)(F)F)c1`: the growth is 34.6% in the experiment on HCT-15 colon; 51.7% in the experiment on HT29 colon; 63.9% in the experiment with SNB-75 CNS; 66.2% in the experiment with SNB-19 CNS; 43.8% in the experiment on U251 CNS; 35.8% in the experiment with PC-3 prostate. Moreover, the growth was 71.2% in the experiment on UACC-62 melanoma, 42.4% in the experiment with LOX IMVI melanoma and 68.8% in the experiment with SK-MEL-28 melanoma.
On to `O=C(Nc1ccc(-n2ccc3c(NC(=O)c4ccccc4)nccc32)cc1)Nc1ccc(Cl)c(Cl)c1`, for which the growth with HCT-15 colon is -50.8% (active); in the experiment with HT29 colon, -42.8% (active); in the experiment on SNB-75 CNS, -7.26% (active); in the experiment on SNB-19 CNS, -40.2% (active); in the experiment on U251 CNS it was -79.6% (active); with PC-3 prostate it was 23.9%. Besides, the growth with UACC-62 melanoma is -46.4% (active); with LOX IMVI melanoma, -72.4% (active); with SK-MEL-28 melanoma, 18.2%.
For `COc1cccc(-c2nc3sccn3c2-c2ccnc(NCCNC(=O)c3ccccc3)n2)c1`, the growth in the experiment with HCT-15 colon is 81.9%; with HT29 colon, 53.5%; in the experiment on SNB-75 CNS, 92.6%; in the experiment with SNB-19 CNS, 110%; in the experiment on U251 CNS, 102%; with PC-3 prostate, 79.7%. The growth in the experiment on UACC-62 melanoma was 24.6%; in the experiment on LOX IMVI melanoma, 54.7%; in the experiment with SK-MEL-28 melanoma, 64.2%.
Turning to `COC(OC)C1(c2ccccc2)NC(=O)NC1=O` (stereo unspecified), the growth with HCT-15 colon is 110%; with HT29 colon it was 106%; in the experiment on SNB-75 CNS, 94%; in the experiment on SNB-19 CNS, 106%; in the experiment with U251 CNS it was 107%; in the experiment with PC-3 prostate, 103%. The growth in the experiment on UACC-62 melanoma is 106%; in the experiment with LOX IMVI melanoma, 109%; in the experiment on SK-MEL-28 melanoma, 106%.
Regarding `CC(C)CNCC(=O)Nc1ccc(Cc2ccc(NC(=O)CNCC(C)C)cc2)cc1`, the growth in the experiment with HCT-15 colon is 50.2%; with HT29 colon, 15.8%; in the experiment with SNB-75 CNS, 65.7%; in the experiment with SNB-19 CNS, 72.6%; with U251 CNS it was 50.5%; in the experiment on PC-3 prostate it was 25.8%. The figures for the growth in the experiment with UACC-62 melanoma, in the experiment on LOX IMVI melanoma and in the experiment with SK-MEL-28 melanoma were 64.6%, 60.4% and 80.4%, respectively.
Consider `CC(=O)N1N=C2N(Cc3ccccc3)C(=O)c3c(sc4c3CCCC4)N2C1c1cn(-c2ccccc2)nc1-c1ccc(Cl)cc1` (stereo unspecified), for which the growth was 96.9% in the experiment on HCT-15 colon; 107% in the experiment with HT29 colon; 99.3% in the experiment with SNB-75 CNS; 94.2% in the experiment with SNB-19 CNS; 87.2% in the experiment with U251 CNS; 92.6% with PC-3 prostate. Besides, the growth was 95.5% in the experiment with UACC-62 melanoma, 92.9% in the experiment with LOX IMVI melanoma and 104% with SK-MEL-28 melanoma.
